The source of these data is publication PMC5700166.

Substitutions are numbered along the chain they refer to.

What all share (assay): protein-binding microarray (PBM); PBM: ~300 nM protein, 6 mM HEPES pH 7.8, 80 mM KCl, 0.5 mM EDTA, 0.5 mM EGTA, 6% glycerol, 35 ng/ul poly-dIdC, 1% milk, 1 h, room temperature; Ap Aiptasia and Nv Nematostella (sea anemones) / Co Capsaspora / Aq Amphimedon (sponge) / Dm Drosophila / Hu human; RHD is the Rel homology domain; high values mean tight binding
Common to all, as to conditions: dsDNA, one strand shown

The target in one test is T1, GST-Ap-NF-kB RHD (Exaiptasia pallida (Aiptasia), UniProt A0A913YAJ5 2-422).
T1 sequence: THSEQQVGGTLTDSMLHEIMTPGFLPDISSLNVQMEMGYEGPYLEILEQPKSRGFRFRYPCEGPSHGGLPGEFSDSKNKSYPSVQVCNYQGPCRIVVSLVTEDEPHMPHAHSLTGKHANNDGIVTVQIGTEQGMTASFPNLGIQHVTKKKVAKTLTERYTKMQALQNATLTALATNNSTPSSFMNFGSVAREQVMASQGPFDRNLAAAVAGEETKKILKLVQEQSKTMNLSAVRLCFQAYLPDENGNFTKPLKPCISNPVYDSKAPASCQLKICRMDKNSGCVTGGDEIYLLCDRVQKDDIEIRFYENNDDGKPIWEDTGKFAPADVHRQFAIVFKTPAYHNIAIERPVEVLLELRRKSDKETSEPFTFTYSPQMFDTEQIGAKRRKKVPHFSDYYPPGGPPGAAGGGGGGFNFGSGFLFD

For test [1], the target named is T2, GST-Nv-NF-kB (Cys allele) (Nematostella vectensis, UniProt E5G601 2-411).
T2 sequence: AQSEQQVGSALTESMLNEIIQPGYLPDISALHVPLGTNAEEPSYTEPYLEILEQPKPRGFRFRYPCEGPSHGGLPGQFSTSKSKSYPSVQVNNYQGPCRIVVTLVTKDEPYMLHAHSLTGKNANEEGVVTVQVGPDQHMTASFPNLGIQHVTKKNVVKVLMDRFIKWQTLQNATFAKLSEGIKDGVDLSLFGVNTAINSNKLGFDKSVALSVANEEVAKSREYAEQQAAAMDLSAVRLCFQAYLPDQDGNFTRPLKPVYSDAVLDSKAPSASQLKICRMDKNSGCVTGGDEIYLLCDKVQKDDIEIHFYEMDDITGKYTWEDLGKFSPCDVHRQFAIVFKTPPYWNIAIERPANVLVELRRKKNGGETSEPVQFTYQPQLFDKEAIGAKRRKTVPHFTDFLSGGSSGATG

In test [2] the target is T3, GST-Nv-NF-kB (Ser allele) (Nematostella vectensis, UniProt A7UNT2 2-411).
T3 sequence: T2 sequence with Q21R, C66S, S207N, E215Q, V217A, E225K, A268E, D399E

For another test, the target named is T4, GST-Co-NF-kB (Capsaspora owczarzaki, UniProt F1ARL5 200-546).
T4 sequence: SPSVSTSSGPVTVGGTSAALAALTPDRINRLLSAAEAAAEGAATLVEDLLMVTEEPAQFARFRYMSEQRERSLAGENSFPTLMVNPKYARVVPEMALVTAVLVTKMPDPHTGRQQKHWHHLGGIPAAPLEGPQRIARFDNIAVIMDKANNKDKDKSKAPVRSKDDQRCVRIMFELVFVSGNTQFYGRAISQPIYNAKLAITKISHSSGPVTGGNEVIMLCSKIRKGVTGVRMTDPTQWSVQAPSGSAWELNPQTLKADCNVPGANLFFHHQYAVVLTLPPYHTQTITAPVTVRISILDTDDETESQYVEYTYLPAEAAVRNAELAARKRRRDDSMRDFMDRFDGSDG

The next test deals with T5, GST-Dm-Relish (Drosophila melanogaster, UniProt Q94527 99-473).
T5 sequence: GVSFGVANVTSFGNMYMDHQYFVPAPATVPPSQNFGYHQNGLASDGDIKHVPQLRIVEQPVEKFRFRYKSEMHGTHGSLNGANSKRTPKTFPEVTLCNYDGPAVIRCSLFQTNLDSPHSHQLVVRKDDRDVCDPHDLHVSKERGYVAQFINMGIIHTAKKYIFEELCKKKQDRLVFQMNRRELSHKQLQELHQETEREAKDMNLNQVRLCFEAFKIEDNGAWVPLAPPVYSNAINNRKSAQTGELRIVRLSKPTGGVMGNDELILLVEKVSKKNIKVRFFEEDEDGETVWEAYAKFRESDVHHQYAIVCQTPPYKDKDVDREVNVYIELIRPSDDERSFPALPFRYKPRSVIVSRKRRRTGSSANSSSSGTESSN

A further test addresses T6, GST-Aq-NF-kB (Amphimedon queenslandica, UniProt A9Y5G7 2-389).
T6 sequence: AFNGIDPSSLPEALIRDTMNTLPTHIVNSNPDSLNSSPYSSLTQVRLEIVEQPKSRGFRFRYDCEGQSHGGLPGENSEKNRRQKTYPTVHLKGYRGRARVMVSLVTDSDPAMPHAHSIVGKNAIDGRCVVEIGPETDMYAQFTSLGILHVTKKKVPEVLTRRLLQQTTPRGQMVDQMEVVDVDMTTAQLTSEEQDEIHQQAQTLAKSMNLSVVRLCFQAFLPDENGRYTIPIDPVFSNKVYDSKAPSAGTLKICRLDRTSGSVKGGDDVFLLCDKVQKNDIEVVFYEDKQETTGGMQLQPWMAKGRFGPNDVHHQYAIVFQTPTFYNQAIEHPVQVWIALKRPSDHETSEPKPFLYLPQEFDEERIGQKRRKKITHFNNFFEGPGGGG

In another test the target is GST-Hu-p50 (Homo sapiens, UniProt P19838 7-356).
Chain of GST-Hu-p50 (P19838 7-356): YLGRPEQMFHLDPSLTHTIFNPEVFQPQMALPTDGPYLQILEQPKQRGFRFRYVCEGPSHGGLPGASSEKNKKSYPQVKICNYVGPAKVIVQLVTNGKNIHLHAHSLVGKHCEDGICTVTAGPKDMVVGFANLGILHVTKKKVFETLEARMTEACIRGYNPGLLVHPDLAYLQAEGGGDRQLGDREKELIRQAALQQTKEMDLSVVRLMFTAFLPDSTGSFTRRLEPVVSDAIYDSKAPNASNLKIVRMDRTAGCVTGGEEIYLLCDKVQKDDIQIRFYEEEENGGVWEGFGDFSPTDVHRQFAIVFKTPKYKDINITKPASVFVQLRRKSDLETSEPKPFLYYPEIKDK

Take “CCGATTAACATCAAGAATTCCCCTGATGTTAATCGGGTCTTGATTCGCTTGACGCTGCTG”: the binding signal in the test with GST-Ap-NF-kB RHD was determined as 9.76 z-score; in test [1], 11.7 z-score; in test [2], 12.3 z-score; with GST-Co-NF-kB, 7.33 z-score; in the test with GST-Dm-Relish, 8.81 z-score; with GST-Aq-NF-kB, 8.32 z-score. In the test with GST-Hu-p50, this sequence gave a binding signal of 7.54 z-score.

Take “CCGATTAACATCAGATATTCCCATGATGTTAATCGGGTCTTGATTCGCTTGACGCTGCTG”: the binding signal with GST-Ap-NF-kB RHD was determined as 3.86 z-score; in test [1], 3.21 z-score; in test [2] it was 3.17 z-score; with GST-Co-NF-kB, 2.8 z-score; with GST-Dm-Relish it was 1.78 z-score; with GST-Aq-NF-kB it was 2.67 z-score. Besides, the binding signal in the test with GST-Hu-p50 is 1.97 z-score.

On to “CCGATTAACATCAAATTTCCCCCTGATGTTAATCGGGTCTTGATTCGCTTGACGCTGCTG”, for which the binding signal is 9.03 z-score in the test with GST-Ap-NF-kB RHD; 9.93 z-score in test [1]; 12.8 z-score in test [2]; 12.3 z-score with GST-Co-NF-kB; 7.24 z-score with GST-Dm-Relish; 7.79 z-score with GST-Aq-NF-kB. For the same sequence, the binding signal with GST-Hu-p50 came out at 7.66 z-score.

For the sequence “CCGATTAACATCAAAAACCCCCATGATGTTAATCGGGTCTTGATTCGCTTGACGCTGCTG”, the binding signal turned out to be 9.51 z-score with GST-Ap-NF-kB RHD; 8.21 z-score in test [1]; 9 z-score in test [2]; 3.93 z-score with GST-Co-NF-kB; 9.82 z-score in the test with GST-Dm-Relish; 7.68 z-score in the test with GST-Aq-NF-kB. In the test with GST-Hu-p50, this sequence had a binding signal of 7.91 z-score.

Regarding “CCGATTAACATCACGATTTCCCCTGATGTTAATCGGGTCTTGATTCGCTTGACGCTGCTG”, the binding signal worked out at 7.82 z-score in the test with GST-Ap-NF-kB RHD; 7.92 z-score in test [1]; 10.8 z-score in test [2]; 8.64 z-score with GST-Co-NF-kB; 5.06 z-score with GST-Dm-Relish; 5.72 z-score with GST-Aq-NF-kB. The same sequence came in with a binding signal in the test with GST-Hu-p50 of 6.24 z-score.

For “CCGATTAACATCAGAGAACCCCCTGATGTTAATCGGGTCTTGATTCGCTTGACGCTGCTG”, the binding signal with GST-Ap-NF-kB RHD worked out at 7.89 z-score; in test [1], 6.19 z-score; in test [2], 6.92 z-score; with GST-Co-NF-kB it was 2.09 z-score; with GST-Dm-Relish, 7.55 z-score; with GST-Aq-NF-kB it was 6.18 z-score. The same sequence gave a binding signal with GST-Hu-p50 of 6.47 z-score.

For “CCGATTAACATCAGGGAAAACTATGATGTTAATCGGGTCTTGATTCGCTTGACGCTGCTG”, the binding signal came to 3.76 z-score with GST-Ap-NF-kB RHD; 5.55 z-score in test [1]; 7.33 z-score in test [2]; 5.67 z-score with GST-Co-NF-kB; 1.67 z-score with GST-Dm-Relish; 4.07 z-score in the test with GST-Aq-NF-kB. In addition, the binding signal with GST-Hu-p50 is 4.03 z-score.

As to “CCGATTAACATCACCCGTTCCCCTGATGTTAATCGGGTCTTGATTCGCTTGACGCTGCTG”, the binding signal in the test with GST-Ap-NF-kB RHD is 5.61 z-score; in test [1], 4.83 z-score; in test [2], 6.11 z-score; with GST-Co-NF-kB it was 4.75 z-score; with GST-Dm-Relish, 1.99 z-score; with GST-Aq-NF-kB, 3.78 z-score. In the test with GST-Hu-p50, this sequence showed a binding signal of 3.85 z-score.

With “CCGATTAACATCACTATATCCCCTGATGTTAATCGGGTCTTGATTCGCTTGACGCTGCTG”, the binding signal with GST-Ap-NF-kB RHD came to 4.49 z-score; in test [1] it was 4.08 z-score; in test [2] it was 5.9 z-score; in the test with GST-Co-NF-kB, 3.51 z-score; with GST-Dm-Relish, 2.01 z-score; with GST-Aq-NF-kB, 2.75 z-score. The binding signal in the test with GST-Hu-p50 came to 3.18 z-score.

With “CCGATTAACATCAGAGACTTCCCTGATGTTAATCGGGTCTTGATTCGCTTGACGCTGCTG”, the binding signal was 1.92 z-score with GST-Ap-NF-kB RHD; 2.44 z-score in test [1]; 2.19 z-score in test [2]; 1.11 z-score with GST-Co-NF-kB; 1.95 z-score with GST-Dm-Relish; 3.32 z-score in the test with GST-Aq-NF-kB. The sequence further had a binding signal in the test with GST-Hu-p50 of 1.57 z-score.

Consider “CCGATTAACATCAAGGGGGAAACTGATGTTAATCGGGTCTTGATTCGCTTGACGCTGCTG”, for which the binding signal in the test with GST-Ap-NF-kB RHD was determined as 7.59 z-score; in test [1], 7.46 z-score; in test [2], 9.77 z-score; with GST-Co-NF-kB, 8.9 z-score; with GST-Dm-Relish, 4.03 z-score; with GST-Aq-NF-kB it was 5.71 z-score. In addition, the binding signal in the test with GST-Hu-p50 was 7.63 z-score.

Regarding “CCGATTAACATCAAGGAATCCCCTGATGTTAATCGGGTCTTGATTCGCTTGACGCTGCTG”, the binding signal with GST-Ap-NF-kB RHD worked out at 9.79 z-score; in test [1] it was 9.72 z-score; in test [2] it was 10.4 z-score; in the test with GST-Co-NF-kB, 3.63 z-score; with GST-Dm-Relish, 10.1 z-score; with GST-Aq-NF-kB it was 7.6 z-score. Moreover, in the test with GST-Hu-p50, the binding signal amounted to 7.1 z-score.
